In PubChem BioAssay (NCATS):
Records with an inconclusive call do not appear. Active and inactive are the calls of the source. Calls follow the shape of the dose curve; as a rule, active = well fitted cell-killing curve with a large enough effect; inconclusive = small, poorly fitted or top-dose-only effect; inactive = flat fitted curve, though single readings scatter.

Columns and labels:
[1] = Cellular viability qHTS for adrenocortical cancer (ACC) cell line SW-13 (AID 1963989); details: SW-13 ACC cells viability, CellTiter-Glo, 48 h; activity (max response): hits give low values; also: nearly all actives have a fitted effect of over 65% in size;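 as to activity (max response): cells grown in serum-free medium with ITS supplement; % is scaled to controls: 0 for no effect and ±100 for the full control effect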
Outline: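 Viability was read as CellTiter-Glo luminescence after 48 h compound treatment (up to 46 uM final) of SW-13 cells grown serum-free; titration curves were fit with a four-parameter logistic model to give IC50 and efficacy.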

[2] = Cellular viability qHTS for adrenocortical cancer (ACC) cell line NCI-H295R (AID 1963990); also: nearly all actives have a fitted effect of over 60% in size
Outline: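 CellTiter-Glo ATP luminescence, read 48 h after compound addition, measured viability of NCI-H295R adrenocortical cells grown serum-free with ITS. Final concentrations spanned up to 46 uM. Data normalized to DMSO and doxorubicin, fitted for IC50 and maximal response.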
Potency is read from the fitted curve at half-maximal effect.

Row | SMILES | activity (max response) [1] | Potency [2] | Potency [1]
1 | Nc1ccc(N=Nc2ccccc2)c(N)n1 | -2.95% (inactive) | inactive | –
2 | CCCCCCCCCCC[C@@H](C[C@@H]1OC(=O)[C@H]1CCCCCC)OC(=O)[C@H](CC(C)C)NC=O | 4.97% (inactive) | inactive | –
3 | OC(C#CCN1CCCC1)(c1ccccc1)c1ccccc1 | -0.545% (inactive) | inactive | –
4 | COc1ccc([C@@H](O)[C@@H](C)Oc2ccc([C@H]3O[C@H](c4ccc(O[C@H](C)[C@H](O)c5ccc(OC)c(OC)c5)c(OC)c4)[C@H](C)[C@H]3C)cc2OC)cc1OC | – | 1.78 µM (active) | 0.316 µM (active)
5 | C[C@H](CS)C(=O)N1CCC[C@H]1C(=O)O | -1.14% (inactive) | inactive | –
6 | C=C[C@@]1(C)CC(=O)[C@]2(O)[C@@]3(C)[C@@H](O)CCC(C)(C)[C@@H]3[C@H](O)[C@H](OC(C)=O)[C@@]2(C)O1 | 4.29% (inactive) | inactive | –
7 | CCN1C(=O)c2ccccc2C1Nc1ccc(OCCN2CCCCC2)cc1 (configuration not stated) | 0.694% (inactive) | inactive | –
8 | Oc1c(Cl)cc(Cl)cc1Sc1cc(Cl)cc(Cl)c1O | – | 20.6 µM (active) | 20.6 µM (active)
9 | C[C@]12CCC(=O)C=C1CC[C@H]1[C@@H]3CC[C@](O)(C(=O)CO)[C@@]3(C)C[C@H](O)[C@@]12F | 6.22% (inactive) | inactive | –
10 | CC(O)Cn1cnc2c1c(=O)n(C)c(=O)n2C (configuration not stated) | -7.87% (inactive) | inactive | –
11 | CC(C)(C)C(=O)CN1C(=O)[C@H](NC(=O)Nc2cccc(C(=O)O)c2)CN(C2CCCCC2)c2ccccc21 | 11.5% (inactive) | inactive | –
